Results reported in PubChem BioAssay (NCI).
Compounds without any hit were thinned out: in the full panel of roughly 79,000, 15% have a hit. Values without a mark were called inactive. Calls of active or inactive are those of the source. No stated cut-off is given here; in the data, active means growth inhibition above about 70%; inactive means the rest.

Assay: NCI Yeast Anticancer Drug Screen. Data for the sgs1 strain (AID 173);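 further: 0% = growth of vehicle-only control cultures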
Settings: S. cerevisiae sgs1 mutant, stronger effect = higher value
Protocol: Growth inhibition of yeast strains with defined genetic alterations is measured as a screen for potential anti-cancer activity. Selected strains with alterations in DNA damage repair or cell cycle control were exposed to compounds and growth inhibition was measured relative to vehicle treated controls. The strain used in this assay is sgs1

Row | SMILES | growth inhibition (at 1.2 µM) [%] | growth inhibition (at 3.7 µM) [%] | growth inhibition (at 11.0 µM) | growth inhibition (at 33.0 µM) | growth inhibition (at 100.0 µM)
1 | COC(=O)C(=O)CC(=O)c1cccc(OC)c1 | -16 | -6 | 8% | 49% | 82% (active)
2 | Cc1c(Cl)c(C)c(Cl)c(O)c1Cl | 15 | 9 | 34% | 95% (active) | 99% (active)
3 | COc1cc(NCCCCNCC(C)(C)C)c2ncccc2c1 | -3 | -2 | 6% | 15% | 20%
4 | CN(CCOc1ccc(Cl)cc1)CCOc1ccc(Cl)cc1 | 18 | 23 | 48% | 98% (active) | 99% (active)
5 | CCN1CCC(O)(c2ccc(Oc3ccc(C)cc3)cc2)C(C(=O)c2ccc(Oc3ccc(C)cc3)cc2)C1 (stereo not given) | -18 | -22 | 97% (active) | 96% (active) | 93% (active)
6 | O=C(/C=C/c1ccsc1)c1cccs1 | -15 | -23 | -24% | -17% | 83% (active)
7 | O=C(NCCCCN(CCCNC(=O)C(F)(F)F)Cc1ccccc1)C(F)(F)F | 40 | 41 | 44% | 15% | 36%
8 | O=S(=O)(c1ccccc1)N1CN2CN(C1)CN(S(=O)(=O)c1ccccc1)C2 | -21 | -19 | -23% | -24% | -19%
